Laboratory results: PubChem BioAssay (NCI)
This is part of a sample that, as a whole, favours compounds with a hit. Of some 83,000 tested, about 20% had one in any assay.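 A percent growth of 40 corresponds to 60% growth inhibition; 0 means no net growth; -100 means all cells died. Active threshold: below 10.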 Values without a mark were called inactive. The source made the active and inactive calls.

How the values were obtained:
Assay in all cases: NCI-60 one-dose screen, 48 h (100 = growth as untreated, 0 = no growth, -100 = all killed)
Conditions in all cases: 10 µM unless noted
NCI-H226 lung = system: NCI-H226 lung
NCI-H322M lung = system: NCI-H322M lung
HOP-62 NSCLC = system: HOP-62 NSCLC
NCI-H460 lung = system: NCI-H460 lung
HOP-92 NSCLC = system: HOP-92 NSCLC
NCI-H522 lung = system: NCI-H522 lung
A549/ATCC NSCLC = system: A549/ATCC NSCLC
786-0 renal = system: 786-0 renal
COLO 205 colon = system: COLO 205 colon

CCC1CC(O)c2c(O)c3c(c(O)c2C1O)C(=O)c1cccc(O)c1C3=O (centres undefined) (tested in a mixture with another compound)
growth (NCI-H226 lung): -9.01% (active) | growth (NCI-H322M lung): -16.4% (active) | growth (HOP-62 NSCLC): -62.2% (active) | growth (NCI-H460 lung): -53.6% (active) | growth (HOP-92 NSCLC): -29.3% (active) | growth (NCI-H522 lung): -47.9% (active) | growth (A549/ATCC NSCLC): -23.2% (active) | growth (786-0 renal): -31% (active) | growth (COLO 205 colon): -46.4% (active)

CC1=C(CNO)C2=C(C)C3(CC3)[C@@](C)(O)C(=O)C2=C1
growth (NCI-H226 lung): 25.3% | growth (NCI-H322M lung): -15.8% (active) | growth (HOP-62 NSCLC): 1.62% (active) | growth (NCI-H460 lung): -0.969% (active) | growth (HOP-92 NSCLC): -19.6% (active) | growth (NCI-H522 lung): -7.65% (active) | growth (A549/ATCC NSCLC): -7.8% (active) | growth (786-0 renal): -17.5% (active) | growth (COLO 205 colon): -20.4% (active)

CCCCC1(CCC)C(=O)NC(=S)NC1=O
growth (NCI-H226 lung): 106% | growth (NCI-H322M lung): 112% | growth (HOP-62 NSCLC): 99.6% | growth (NCI-H460 lung): 108% | growth (HOP-92 NSCLC): 71.4% | growth (NCI-H522 lung): 81.7% | growth (A549/ATCC NSCLC): 125% | growth (786-0 renal): 93.8% | growth (COLO 205 colon): 112%

CCOC(=O)N1CC1
growth (NCI-H226 lung): 104% | growth (NCI-H322M lung): 105% | growth (HOP-62 NSCLC): 99.8% | growth (NCI-H460 lung): 107% | growth (HOP-92 NSCLC): 53% | growth (NCI-H522 lung): 92.4% | growth (A549/ATCC NSCLC): 99.9% | growth (786-0 renal): 102% | growth (COLO 205 colon): 91.3%

COc1ccc2c(c1)c(-c1nc(-c3cn(C)c4ncccc34)cs1)cn2CCN1CCOCC1
growth (NCI-H226 lung): 43% | growth (NCI-H322M lung): 62.3% | growth (HOP-62 NSCLC): 12.5% | growth (NCI-H460 lung): 23.9% | growth (HOP-92 NSCLC): 31.3% | growth (NCI-H522 lung): 19.9% | growth (A549/ATCC NSCLC): 30.5% | growth (786-0 renal): 44.4% | growth (COLO 205 colon): 33.2%

C=CC[Se]C(=O)c1ccccc1OC(C)=O
growth (NCI-H226 lung): 28.1% | growth (NCI-H322M lung): -17% (active) | growth (HOP-62 NSCLC): -7.57% (active) | growth (NCI-H460 lung): -13.4% (active) | growth (HOP-92 NSCLC): 15.2% | growth (NCI-H522 lung): 47.1% | growth (A549/ATCC NSCLC): 0.797% (active) | growth (786-0 renal): -7.14% (active) | growth (COLO 205 colon): 36%
